Experimental data published in PubChem BioAssay AID1259421 (Broad Institute, 2018).
Values joined by “and” are separate entries in the source; they are usually repeats but may differ in a detail not shown here. Identical values can stand only once. Screen size: about 6,400 compounds; about 610 (9.5%) were called active. No stated cut-off is given here; in the data, active means activity change below about -70%; inconclusive means no clear call, values can overlap the other calls; inactive means above that. Shown is part of a subset that was picked to be rich in actives. Some structures have more than one record in an assay (separate samples or runs), and their calls can disagree.

Test: T. gondii ME49Luc in HeLa cells, luciferase assay, 72 h, no IFN-y (AID 1259421)
Settings: stronger effect = lower value, concentration not given here
With c1ccc2sc(SN3CCOCC3)nc2c1 the activity change, negative = inhibition was 17.7% (inactive). For CCCCNCC1COc2ccccc2O1 (stereo not drawn), the activity change, negative = inhibition was 0.699% (inactive). With Nc1nonc1C(=Nc1ccc(F)c(Cl)c1)NO the activity change, negative = inhibition was 17% (inactive). For Cc1c(O)c(=O)n(-c2ccccc2)n1C, the activity change, negative = inhibition was -80.6% (active) and 1.34% (inactive). With O=c1[nH]c(=O)n([C@H]2C[C@H](O)[C@@H](CO)O2)cc1C(F)(F)F the activity change, negative = inhibition was -19.7% (inactive) and 1.85% (inactive). In the case of CCCSc1ccc2nc(NC(=O)OC)[nH]c2c1, the activity change, negative = inhibition is reported as -54.3% (inactive) and -5.56% (inactive). In the case of CC12C=CCC1C1CCC3CC(=O)CCC3(C)C1CC2 (stereo not drawn), the activity change, negative = inhibition is reported as 14.3% (inactive). For COc1cc2c(c(OC)c1OC)-c1c(cc3c(c1OC)OCO3)C[C@H](C)[C@@H](C)C2, the activity change, negative = inhibition was 13.7% (inactive). For Nc1ccccc1NC(=O)c1ccc(CNc2nccc(-c3cccnc3)n2)cc1, the activity change, negative = inhibition was -79.8% (active) and -89.7% (active). For Cc1[nH]c(=O)c(C#N)cc1-c1ccc2nccn2c1, the activity change, negative = inhibition was 24.3% (inactive) and 0.856% (inactive). For Nc1ccncc1N, the activity change, negative = inhibition was -3.18% (inactive). For O=c1cc(-c2ccccc2)oc2cc(O)ccc12, the activity change, negative = inhibition was 60.2% (inactive). For CCOC(=O)CCNc1cc(N2CCc3ccccc3CC2)nc(-c2ccccn2)n1, the activity change, negative = inhibition was -57.4% (inactive). With COc1cccc2cc(-c3nc(C4CCC(C(=O)O)CC4)n4ncnc(N)c34)[nH]c12 (stereo not drawn) the activity change, negative = inhibition was -19.8% (inactive). With CC1=CC(=O)CC(C)(C)[C@@]1(O)/C=C/C(C)=C\C(=O)O the activity change, negative = inhibition was 0.0395% (inactive). With CC[C@@H](CO)Nc1nc(NCc2ccccc2)c2ncn(C(C)C)c2n1 the activity change, negative = inhibition was -3.07% (inactive). In the case of COc1cc(/C=C(/C#N)C(N)=O)cc(CSc2nc3ccccc3s2)c1O, the activity change, negative = inhibition is reported as 0.785% (inactive). In the case of Oc1ccc(Nc2nc(-c3ccc(Cl)cc3)cs2)cc1, the activity change, negative = inhibition is reported as 28.7% (inactive). With CCC(CC)(CC(=O)Nc1cccc(/C=C/c2nc(C3CCC3)cs2)c1)C(=O)O the activity change, negative = inhibition was 41.5% (inactive). With CC12CCC3C(CCC4CC(O)CCC43C)C1CC=C2c1ccccc1 (stereo not drawn) the activity change, negative = inhibition was 6.05% (inactive). With O=S(=O)(O)C(F)(F)F.O=S(=O)(O)C(F)(F)F.O=S(=O)(O)C(F)(F)F.[Bi] the activity change, negative = inhibition was 11% (inactive). With COc1c2ccoc2cc2oc(C)cc(=O)c12 the activity change, negative = inhibition was 0.747% (inactive). For O=c1c2ccccc2oc2ccccc12, the activity change, negative = inhibition was 16.7% (inactive). With O=C(OOC(=O)c1ccccc1)c1ccccc1 the activity change, negative = inhibition was 3.51% (inactive). For C=CC(=O)NCc1ccccc1, the activity change, negative = inhibition was 10.8% (inactive). With O[C@H](CNC[C@@H](O)[C@H]1CCc2cc(F)ccc2O1)[C@@H]1CCc2cc(F)ccc2O1 the activity change, negative = inhibition was 9.73% (inactive). With Cc1cccc(-c2[nH]c(C(C)(C)C)nc2-c2ccc3c(c2)OCO3)n1 the activity change, negative = inhibition was -75.7% (active). With CC12C(=O)OC(=O)C1(C)C1CCC2O1 (stereo not drawn) the activity change, negative = inhibition was -87.3% (active). With CCNC(=O)CCC/C=C/C[C@@H]1[C@H](C=C[C@H](O)CCc2ccccc2)[C@@H](O)C[C@@H]1O the activity change, negative = inhibition was -1.53% (inactive). With CC(C)C(=O)OC[C@H]1O[C@@H](n2ccc(N)nc2=O)[C@](C)(F)[C@@H]1OC(=O)C(C)C the activity change, negative = inhibition was 23.1% (inactive). With COc1ccc(C2(O)CCC(N3CC[C@@H](NC(=O)CNC(=O)c4cccc(C(F)(F)F)c4)C3)CC2)cn1 (stereo partly drawn) the activity change, negative = inhibition was 4.89% (inactive). In the case of CN1CC(=O)N/C1=N/C(=O)Nc1cccc(Cl)c1, the activity change, negative = inhibition is reported as 32.6% (inactive) and 26.4% (inactive). With NS(=O)(=O)c1cccc2c1c([N+](=O)[O-])cc1[nH]c(=O)c(=O)[nH]c12 the activity change, negative = inhibition was 4.26% (inactive) and 1.99% (inactive) and 17.2% (inactive). With CCC(C)[C@H]1O[C@]2(C=C[C@@H]1C)C[C@@H]1C[C@@H](C/C=C(\C)[C@@H](OC3C[C@H](OC)C(O[C@H]4C[C@H](OC)[C@@H](NC(C)=O)[C@H](C)O4)[C@H](C)O3)[C@@H](C)/C=C/C=C3\CO[C@@H]4[C@H](O)C(C)=C[C@@H](C(=O)O1)[C@]34O)O2 (stereo partly drawn) the activity change, negative = inhibition was -6.74% (inactive). For OC[C@H]1O[C@@H](n2cnc3c(NC4CCCC4)ncnc32)[C@H](O)[C@@H]1O, the activity change, negative = inhibition was 13.5% (inactive). With O=S(=O)(NCCNC/C=C/c1ccc(Br)cc1)c1cccc2cnccc12 the activity change, negative = inhibition was 4.5% (inactive) and -8.12% (inactive). With COc1c(N2CCNC(C)C2)c(F)cc2c(=O)c(C(=O)O)cn(C3CC3)c12 (stereo not drawn) the activity change, negative = inhibition was 7.25% (inactive) and -78% (active). For CCOC(=O)C1=C(C)NC(C)=C(C(=O)OC)C1c1cccc([N+](=O)[O-])c1 (stereo not drawn), the activity change, negative = inhibition was 3.95% (inactive) and 4.34% (inactive). With C#C[C@]1(O)CC[C@H]2[C@@H]3CCC4=CCCC[C@@H]4[C@H]3C(=C)C[C@@]21CC the activity change, negative = inhibition was 35.3% (inactive). In the case of Cn1ncc(Cl)c1-c1cc(C(=O)N[C@H](CN)Cc2ccc(F)c(F)c2)oc1Cl, the activity change, negative = inhibition is reported as -80% (active). With NCCCCN(Cc1nc2ccccc2[nH]1)[C@H]1CCCc2cccnc21 the activity change, negative = inhibition was 25.8% (inactive). For Cc1oncc1C(=O)Nc1ccc(C(F)(F)F)cc1, the activity change, negative = inhibition was 165% (inactive) and 187% (inactive). For NC(N)=NCCN1CCCCCCC1, the activity change, negative = inhibition was 8.88% (inactive). In the case of Cc1ccc2c(=O)c3ccccc3n(CCCN)c2c1C, the activity change, negative = inhibition is reported as -91.1% (active) and -77% (active). In the case of O=C(O)c1cc(N(Cc2ccccc2O)Cc2ccccc2O)ccc1O, the activity change, negative = inhibition is reported as 2.11% (inactive). In the case of CC(=O)OCC(=O)[C@@]1(O)CCC2C3CCC4=CC(=O)CC[C@]4(C)[C@@]3(F)[C@@H](O)C[C@@]21C (stereo partly drawn), the activity change, negative = inhibition is reported as -4.8% (inactive). In the case of CCCCCCCCCCCCCCCC[N+](C)(C)Cc1ccccc1, the activity change, negative = inhibition is reported as -3.66% (inactive). With COc1cccc2c1C(=O)c1c(O)c3c(c(O)c1C2=O)C[C@@](O)(C(=O)CO)C[C@@H]3OC1C[C@H](N)[C@H](O)[C@H](C)O1 (stereo partly drawn) the activity change, negative = inhibition was -87.6% (active). In the case of O=C(O)c1cccnc1Nc1cccc(C(F)(F)F)c1, the activity change, negative = inhibition is reported as 5.33% (inactive) and 7.04% (inactive). For O=C(O)CN1CCN(CC(=O)O)CCN(CC(=O)O)CCN(CC(=O)O)CC1, the activity change, negative = inhibition was 0.0247% (inactive). With CCN(CC)CCCCC(NC(=O)c1ccc([N+](=O)[O-])cc1)c1ccccc1 (stereo not drawn) the activity change, negative = inhibition was 34.1% (inactive). With COC1CCN(C(=O)c2cc(Cc3n[nH]c(=O)c4ccccc34)ccc2F)CC1 the activity change, negative = inhibition was 11.9% (inactive). For c1ccc2[nH]c(-c3nc4ccccc4[nH]3)nc2c1, the activity change, negative = inhibition was 156% (inactive). For O=c1[nH]c(=O)c2[nH]c(=O)[nH]c2[nH]1, the activity change, negative = inhibition was 3.85% (inactive). With c1cncc(CN2CCC(n3ncc4c(N5CCOCC5)nc(-c5ccc6[nH]ccc6c5)nc43)CC2)c1 the activity change, negative = inhibition was -77.6% (active). For C[C@@H](NC(=O)c1ncnc(N)c1Cl)c1ncc(C(=O)Nc2cc(C(F)(F)F)c(Cl)cn2)s1, the activity change, negative = inhibition was 10.6% (inactive). With COc1ccc(NC(=O)c2ccc(C(=N)N(C)C)cc2)c(C(=O)Nc2ccc(Cl)cn2)c1 the activity change, negative = inhibition was -0.285% (inactive). With CC(=O)c1ccc(O)c(C(N)=O)c1 the activity change, negative = inhibition was 7.8% (inactive). For C#Cc1cccc(Nc2ncnc3cc(OCCOC)c(OCCOC)cc23)c1, the activity change, negative = inhibition was -1.64% (inactive) and -10.5% (inactive). In the case of Cn1cnc2cc3c(Nc4cccc(Br)c4)ncnc3cc21, the activity change, negative = inhibition is reported as -18.1% (inactive). With COC[C@H](NC(=O)c1cnc(C)s1)C(=O)N[C@@H](COC)C(=O)N[C@@H](Cc1ccccc1)C(=O)C1(C)CO1 (stereo partly drawn) the activity change, negative = inhibition was -88.8% (active). In the case of O=c1[nH]c(=O)n([C@H]2C[C@H](O)[C@@H](CO)O2)cc1F, the activity change, negative = inhibition is reported as -81.1% (active). With CC(=O)c1ccc2c(c1)N(CCCN1CCN(CCO)CC1)c1ccccc1S2 the activity change, negative = inhibition was 15.8% (inactive). With CC(=O)O[C@H]1CC[C@@]2(C)C(C[C@@H](OC(C)=O)[C@@]3(C)C4=CC(=O)O[C@@H](c5ccoc5)[C@]4(C)CCC23)C1(C)C (stereo partly drawn) the activity change, negative = inhibition was 15% (inactive). In the case of COc1ccc(NC(=O)c2ccc(-c3ccc(-c4noc(C)n4)cc3C)cc2)cc1N1CCN(C)CC1, the activity change, negative = inhibition is reported as -78.7% (active) and -44.9% (inactive). For C[C@]12CCC3c4ccc(O)cc4CCC3C1C[C@@H](O)[C@@H]2O (stereo partly drawn), the activity change, negative = inhibition was -4.22% (inactive). With COc1cc2nc(N3CCN(C(=O)c4ccco4)CC3)nc(N)c2cc1OC the activity change, negative = inhibition was 0.803% (inactive) and 4.94% (inactive). With CC(Cc1ccc(O)c(O)c1)C(C)Cc1ccc(O)c(O)c1 (stereo not drawn) the activity change, negative = inhibition was 5.71% (inactive). With CC(=O)O/N=C1/C(=O)N(Cc2cc(Cl)ccc2Cl)c2ccc(Cl)cc21 the activity change, negative = inhibition was -78.1% (active). In the case of CCN(CC)CCNC(=O)c1c(C)[nH]c(/C=C2\C(=O)Nc3ccc(F)cc32)c1C, the activity change, negative = inhibition is reported as -75.8% (active). In the case of [2H]C([2H])([2H])C(O)(CCO[C@@H](C)[C@H]1CC[C@H]2/C(=C/C=C3/C[C@@H](O)C[C@H](O)C3=C)CCC[C@]12C)C([2H])([2H])[2H], the activity change, negative = inhibition is reported as 0.514% (inactive). With CNC(=O)c1cnn(-c2nc(N)c3ncn([C@@H]4O[C@H](CO)C(O)C4O)c3n2)c1 (stereo partly drawn) the activity change, negative = inhibition was 7.49% (inactive). In the case of O=c1c(-c2ccc(O)cc2)coc2c([C@@H]3O[C@H](CO)[C@@H](O)[C@H](O)[C@H]3O)c(O)ccc12, the activity change, negative = inhibition is reported as -0.619% (inactive). In the case of C[C@]12CC[C@@H]3c4ccc(O)cc4CC[C@H]3[C@@H]1CCC2=O, the activity change, negative = inhibition is reported as -66.6% (inactive) and -57.7% (inactive). With Cc1[nH]c(C)c(Cl)c(=O)c1Cl the activity change, negative = inhibition was -1.17% (inactive) and -3.71% (inactive). With O=C(O)c1ccc2c3c1cccc3c(=O)n1c3ccccc3nc21 the activity change, negative = inhibition was 9.96% (inactive). In the case of Nc1ncnc2c1ncn2[C@@H]1O[C@H](CO)[C@@H](O)[C@@H]1O, the activity change, negative = inhibition is reported as -51.5% (inactive). For Cc1cc(-c2ccc(N=Nc3ccc4c(S(=O)(=O)O)cc(S(=O)(=O)O)c(N)c4c3O)c(C)c2)ccc1N=Nc1ccc2c(S(=O)(=O)O)cc(S(=O)(=O)O)c(N)c2c1O, the activity change, negative = inhibition was -45.6% (inactive).
